Sampled rows, rich in hits. Any-hit rate of the full collection: about 5.7%.
KB-3-1 tox – kills parental KB-3-1 adenocarcinoma cells | KB-3-1 viability, CellTiter-Glo ATP luminescence, 72 h | Potency, µM (highest dose often 46.1 µM), most hits filed as cytotoxic | actives 1.4% (n = 400,000); note: nearly all actives have a fitted effect of over 60% in size
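Here the drug-naive KB-3-1 line serves as comparator for MDR sub-line selectivity; cells received compound titrations, 72 h at 37 °C, then CellTiter-Glo readout.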
HT1080-NT tox – kills 2HG-producing HT-1080-NT fibrosarcoma cells; HT-1080-NT fibrosarcoma viability, CellTiter-Glo ATP luminescence, 48 h; Potency, µM (highest dose often 46.1 µM), hits mostly cytotoxic; actives 1.6% (n = 360,000); AID 686970;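 note: NT is the 2HG producing partner of a matched IDH1 knockdown line; nearly all actives have a fitted effect of over 55% in size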
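Viability of the 2HG-overproducing fibrosarcoma line after 48 hours of compound exposure at 37 degrees C was determined by luminescence with CellTiter-Glo, and concentration-effect curves were then fitted and categorized.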
KB-V1 cytotox – KB-V1 MDR subline cytotoxicity; Potency, µM (top dose mostly 46.1 µM), hits mostly cytotoxic; KB-V1 MDR cells viability, CellTiter-Glo, 72 h; actives 3.4% (n = 400,000); note: nearly all actives have a fitted effect of over 60% in size
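KB-V1 MDR subline cells in DMEM (phenol-red free, 10% FBS) exposed to compounds in qHTS concentration series for 72 h at 37 degrees C. Viability read by CellTiter-Glo luminescence; concentration-effect curves fitted after normalization and correction.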
HT1080 IDH1KD tx – toxicity to HT-1080 IDH1 knockdown cells (counter line); HT-1080 IDH1 knockdown viability, ATP luminescence, 48 h; Potency, µM (highest dose often 46.1 µM), hits mostly cytotoxic; actives 2% (n = 360,000); AID 686971
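Knockdown cells (IDH1KD HT-1080) received compounds 2 h after plating at 750 cells/well and were kept 48 h at 37 °C in 5% FBS RPMI. A CellTiter-Glo luminescence read gave % activity for curve fitting.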
A number is an active result; . = inactive; ? = inconclusive; / = no result shown. Calls come from the whole dose curve; as a rule, active = well fitted curve in the direction sought with a large enough effect; inconclusive = small, poorly fitted or top-dose-only effect, or another doubt; inactive = no such curve, though single readings can be large; an effect the other way counts as inactive or inconclusive.

SMILES	KB-3-1 tox	HT1080-NT tox	KB-V1 cytotox	HT1080 IDH1KD tx
O=C(O)c1cc2cccc([N+](=O)[O-])c2[nH]1	.	.	.	.
CC(C)(C)c1ccc(OCC(=O)Nc2c(C(=O)c3ccc(F)cc3)oc3ccccc23)cc1	.	/	?	/
COc1ccc(NC(=O)COC(=O)c2c3c(nc4ccccc24)CCCC3)cc1Cl	.	?	16.4µM	?
Cc1ccc2nc(SCC(=O)Nc3cccc(S(=O)(=O)N(C)C)c3)[nH]c2c1	.	.	?	.
O=C(CNC1=NCCS1)c1c[nH]c2ccccc12	?	/	.	/
COc1ccc2oc(C(=O)Nc3ccc(S(=O)(=O)N(C)C4CCN(C)CC4)cc3)c(C)c2c1	?	23.1µM	.	18.4µM
COc1ccc(-c2oc3ncnc(NCCCN4CCOCC4)c3c2-c2ccc(OC)cc2)cc1	.	?	18µM	?
COCCn1c(SCC(=O)Nc2ccc3[nH]c(=O)[nH]c3c2)nc2ccccc2c1=O	.	.	.	.
CCc1ccc(OCC(=O)NC(NC(=S)Nc2ccccc2C)C(Cl)(Cl)Cl)cc1 (stereo not drawn)	?	16µM	?	?
COc1cccc(S(=O)(=O)NCC(=O)Nc2ccc(C(C)(C)C)cc2)c1	.	.	16.4µM	.
COc1ccc2c(c1)CCc1c(C(=O)N3CC4(C)CC3CC(C)(C)C4)noc1-2 (stereo not drawn)	.	?	.	?
CCN(CC)c1ccc2cc(-c3nc(-c4ccccc4)no3)c(=O)oc2c1	.	/	.	/
Cc1ccc(C(=O)Cn2c(NCCO)nc3ccccc32)cc1	?	.	.	.
Cc1c(Cl)cccc1NC(=O)CNc1cccc(S(=O)(=O)N(C)C)c1	.	.	16.4µM	.
COc1ccc(Cl)cc1NC(=O)C1CCN(S(=O)(=O)c2ccc(F)cc2)CC1	.	/	?	/
CCCCCn1c(=O)c(C(=O)c2ccccc2)nc2ccccc21	?	.	12µM	.
CCCCOc1ccc(CNC(=O)c2ccc(NC(=O)N3CCSc4ncccc43)cc2)cc1	.	/	.	/
COc1ccc(-c2noc(CNS(=O)(=O)c3ccc(NC(C)=O)cc3)n2)cc1	.	.	.	.
O=C(CC(O)(c1ccccc1)C(F)(F)C(F)F)c1cccs1 (stereo not drawn)	.	.	.	.
CC(C)(C)c1ccc(C(=O)N2CCN(c3ccc(N4CCOCC4)nn3)CC2)cc1	.	.	?	.
O=C(Nc1ccc(Br)cc1)C1CCN(c2ncccn2)CC1	.	/	.	/
Cc1cc(C)cc(OCCOCCn2c(-c3ccc(Cl)cc3)nc3ccccc3c2=O)c1	.	/	.	/
COc1cccc(C(=O)c2sc(NC(C)C)nc2N)c1	16µM	.	?	?
Cc1cccc(S(=O)(=O)c2c(N)n(-c3ccccc3)c3nc4ccccc4nc23)c1	.	.	2.9µM	.
O=C(Cc1ccccc1)NCC(=O)OCC(=O)c1cccc2ccccc12	.	/	.	/
SMILES	KB-3-1 tox	HT1080-NT tox	KB-V1 cytotox	HT1080 IDH1KD tx
CSCCC(NS(=O)(=O)c1ccc2c(c1)oc(=O)n2C)C(=O)Nc1ccc(Cl)cc1 (stereo not drawn)	.	/	?	/
CN1CCN(CCCOc2ccc(-c3ccccc3)cc2)CC1	.	23µM	.	16µM
COC(=O)c1cc2sc(C)cc2n1CC(=O)Nc1cccc(SC)c1	.	/	.	/
COc1ccc(CN(C(=O)c2ccc(-c3ccccc3)[nH]2)C(C(=O)NC(C)(C)C)c2ccncc2)cc1 (stereo not drawn)	?	.	12µM	15µM
Cc1ccccc1NC(=O)Cn1cnc2c(oc3ccccc32)c1=O	.	.	18.4µM	.
COc1ccc(S(=O)(=O)Nc2cc(Cl)ccc2OC)cc1	3.7µM	6.5µM	5.8µM	?
C=C(CC[C@]12OC(C(=O)O)C(O)(C(=O)O)C(C(=O)O)(O1)C(OC(=O)/C=C/[C@@H](C)C[C@@H](C)CC)C2O)[C@@H](OC(C)=O)[C@H](C)Cc1ccccc1 (stereo partly drawn)	.	/	.	/
CCN1C(=O)c2ccccc2S(=O)c2ccc(C(=O)N3CCN(c4cccc(C)c4)C(C)C3)cc21 (stereo not drawn)	18µM	/	.	/
O=C(NCc1ccccc1)C1=C[C@H](c2csc3ccccc23)C[C@H](OCCCCO)O1	?	.	7.3µM	.
COc1ccc(C(=O)c2no[n+]([O-])c2C(=O)c2ccc(OC)cc2)cc1	?	?	?	8.2µM
CCCc1c(-c2cccc(F)c2)ncn1CCc1ccccc1OC	?	?	18µM	?
Cc1ccc(NC(=O)CN2CCN(C(=O)C3CC3)CC2)c(F)c1	.	.	.	.
CON(C)c1nc(OCCNC(=O)OCc2ccc(Cl)cc2C)nc(N(C)C)n1	.	.	1.6µM	.
Cc1ccc(S(=O)(=O)N2CCOCC2)cc1C(=O)Nc1ccccc1C(=O)O	.	/	.	/
OC[C@@H]1CN(Cc2ccc(Cl)cc2)C[C@H](n2cnc3c(N4CCN(c5ccccc5)CC4)ncnc32)O1	?	18µM	?	16µM
O=S(=O)(c1ccc(OC(F)(F)F)cc1)N1CCN(c2nc(-c3cccs3)nc3ccccc23)CC1	.	/	.	/
COc1cc(NC(=O)CN2c3ccccc3S(=O)(=O)c3ccccc32)cc(OC)c1	.	/	.	/
O=c1[nH]c(-c2ccco2)nc2sc3c(c12)CCCC3	.	.	18.4µM	.
CCCCCC(=O)N1C[C@@H](n2cc(-c3ccc(F)cc3)nn2)[C@H](O)C[C@@H]1c1ccc(Cl)cc1	?	?	?	16.4µM
O=C(CSc1nnc2scc(-c3ccc(Cl)cc3)n12)NCc1ccco1	.	.	23µM	.
Cc1ccc(NC(=O)CC(C)S(=O)(=O)c2ccc3c(c2)NC(=O)CO3)c(C)c1 (stereo not drawn)	.	/	.	/
CCc1ccc(-c2cc(C)no2)cc1S(=O)(=O)NCCCN1CCN(c2ccccc2)CC1	?	18µM	.	?
O=[N+]([O-])c1ccccc1Nc1c2ccccc2nc2ccccc12	?	.	.	?
CN(C)c1ccc(/C=C/c2ccnc3c(Cl)ccc(Cl)c23)cc1	.	/	.	/
O=C(Nc1cc(-c2ccc(Cl)cc2)no1)c1ccc(F)cc1	.	/	?	/
SMILES	KB-3-1 tox	HT1080-NT tox	KB-V1 cytotox	HT1080 IDH1KD tx
CCn1c(=O)cc(OCC(=O)NCc2ccco2)c2ccccc21	.	.	?	.
Cc1ccc(N2CCN(CCc3nc4cc(NC(=O)c5ccco5)ccc4n3C)CC2)cc1	.	.	4.1µM	?
CCCc1ccc(S(=O)(=O)N2CCC(c3nnc(-c4cccc(C)c4)o3)CC2)cc1	?	/	.	/
COc1ccc(CC(N)c2csc(NC(=O)Nc3ccccc3C(C)C)n2)cc1 (stereo not drawn)	?	?	.	?
C[C@H](NC(=O)c1nc[nH]c1C(=O)NC(c1ccccc1)c1ccccc1)C(=O)OC(C)(C)C	?	?	8.2µM	?
Cc1cc(C[n+]2ncsc2N)c2ncccc2c1	.	.	.	.
O=S(=O)(c1ccccc1)N(C1=NCCS1)S(=O)(=O)c1ccccc1	.	.	20.6µM	.
